This note sets out measurements from PubChem BioAssay AID623868 (Vanderbilt High Throughput Screening Facility, 2012).

SMILES strings stand for the structures. In all, about 2,100 compounds went through this assay and about 760 (36%) were called active. The list is a sample of the results. Values without a mark were called inactive.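 The calls were made as follows: active = thallium-flux fluorescence traces judged by eye to show enhanced or reduced glutamate response, manual score 1 or -1, so both directions (some results past the limit were not filed as active); inactive = the rest, including fluorescent or raised-baseline compounds.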

The test is described as follows: non-GIRK thallium flux modulation in mGlu8 cells, confirmation, counter-screen for GIRK activator project, cell-based, HEK-293 rmGlu8, no GIRK (AID 623868).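 Also: extra codes mark interference with 3 for fluorescent and 4 for baseline rise.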 The settings on record: thallium flux fluorescence, at 10 µM, actives lie on both sides, codes: 1 enhancer, -1 blocker, 0 none, thallium stimulus containing EC20 glutamate. On the technique in general: Counterscreens check selectivity or assay interference.
For the compound `CC(C)(C)C1CCc2c(C(=O)N/N=C/c3cccs3)csc2C1` (stereo not given), the manual score is 0.
The figure for `Cc1ccc(OCCCC(=O)Nc2nccs2)cc1` is 0; for `CC(C)(C)CC(C)(C)NCC(O)COc1c(F)cc(Br)cc1F` (stereo not given) it is 4; for `CC(C)c1ccc(-n2cccc2/C=C2/C(=N)N3C=CSC3=NC2=O)cc1` it is 0.
As for `CC(C)C(=O)Nc1ccccc1N1CCN(C(=O)c2ccccc2)CC1`, the manual score was -1 (active).
The figure for `CC(C)CCn1c(SCC#N)nc2c(sc3ccccc32)c1=O` is 0.
With `CC(Oc1ccc(Cl)cc1Cl)C(=O)NC(=S)N1CCc2ccccc21` (stereo not given), the manual score is 1 (active).
To `CCc1c(O)nc(SCC(=O)Nc2ccc(OC)cc2)n(C2CCCCC2)c1=O` belongs 0; to `Cc1nn(CC(=O)Nc2ccc(Cl)c(S(=O)(=O)N(C)C)c2)c(C)c1[N+](=O)[O-]`, 0; to `O=c1c2ccccc2[nH]c(=S)n1CCCN1CCN(C2CCCCC2)CC1`, 1 (active).
To `O=C(c1oc(=O)c2ccccc2c1-c1ccccc1)N1CCN(C2CCCCC2)CC1` belongs 0.
To `Cc1ccc(NC(=O)Cc2c(Cl)cccc2Cl)cc1S(=O)(=O)N(C)C` belongs 0.
`CCCCn1c(NC(=S)Nc2ccccc2)nc2ccccc21`: the manual score is 1 (active).
The figure for `CCOC(=O)CSc1nc(C)c2cc(OC)ccc2n1` is 0.
The figure for `Fc1ccc(CSc2nc3ccccc3[nH]2)c2ccccc12` is 0.
To `O=C(C1CCCN1S(=O)(=O)c1cccc2cccnc12)N1CCn2c1nc1ccccc12` (stereo not given) belongs 0; to `O=C(N/N=C/c1ccc2cccc(OCc3ccccc3)c2n1)c1ccc(Br)cc1`, 1 (active).
In the case of `CC(C)CC(=O)NC(=S)Nc1nc(-c2cccc3ccccc23)cs1`, the manual score is 0.
The figure for `CNC(=S)N/N=C/c1ccc(C(C)C)cc1` is 1 (active); for `COc1cccc(C(=O)NCc2cn3ccsc3n2)c1` it is 0; for `COc1ccc2occ(C(=O)c3ccc(N=C(C)N(C)C)cc3)c2c1` it is 0.
The figure for `COc1ccc(C/C(C)=N/NC(=S)Nc2ccccc2)cc1` is 1 (active); for `CNC(=S)N/N=C(\C)c1ccc(C)c(C)c1` it is 0.5; for `CCOC(=O)N1CCC(n2c(=S)[nH]c3ccccc3c2=O)CC1` it is 1 (active).
To `CC(=O)c1ccc(OC(=O)N(c2ccccc2)c2ccccc2)cc1` belongs 0; to `CCOc1cc2[nH]c(=S)n(C(C)C)c(=O)c2cc1OCC`, 1 (active).
Consider `CSc1nc(Sc2ccccc2)c2ccccc2n1`, for which the manual score was 0.
The figure for `COc1ccc(CN2CCNC(=O)C2CC(=O)O)cc1OC` (stereo not given) is 0.
To `CCOC(=O)c1c(C)n(C)c2ccc(O)c(CN3CCC(C)CC3)c12` belongs 0.
The figure for `Cc1ccc(N=Nc2ccc(O)c3ncccc23)cc1` is 1 (active); for `CCOC(=O)C1CCCN(c2nc(C)nc3c2oc2ccccc23)C1` (stereo not given) it is 0.
In the case of `CC1=C(n2nnc3ccccc32)C(c2ccccc2)C(C#N)=C(N)O1` (stereo not given), the manual score was 0.
Consider `CCCCN(C)S(=O)(=O)c1ccc(C(=O)Nc2nnc(-c3cccs3)o2)cc1`, for which the manual score is 1 (active).
To `CCCn1c(O)c(N=NC(=O)c2ccco2)c2ccccc21` belongs 1 (active); to `CCOc1ccc(N2C(=O)CC(SC(=NC)Nc3ccc(F)cc3)C2=O)cc1` (stereo not given), 0.
The figure for `Cc1cc(NC(=O)c2ccco2)ccc1NC(=O)Cc1cccs1` is 0.
Regarding `O=C1c2ccccc2NC(c2ccc(-c3ccc(Br)cc3)o2)N1O` (stereo not given), the manual score was 1 (active).
To `CSC1=NSC2=NC(=O)/C(=C/c3coc4ccccc4c3=O)C(=N)N12` belongs 3; to `CC1CCN(c2ncccc2C(=O)O)CC1`, 0; to `O=C(Nc1nc(-c2ccccn2)cs1)c1ccc(Br)s1`, 1 (active).
The figure for `CCN(CC)CCCn1c(=S)[nH]c2cc(Cl)ccc2c1=O` is 0; for `S=c1[nH]nc(-c2ccco2)n1/N=C/c1ccc(Br)s1` it is 1 (active); for `Cc1cccc(/C=C/C(=O)c2cc(Br)ccc(=O)c2O)c1` it is 1 (active).
The figure for `O=C(COc1ccc2ccccc2c1CN1CCOCC1)N1CCc2ccccc21` is 0; for `CCOC(=O)C1=C(C)NC2=C(C(=O)C(C(=O)OCC)C(c3cccc(OC)c3)C2)C1c1ccccn1` (stereo not given) it is -0.5; for `CN=C1S/C(=C\c2cc(C)n(-c3ccccc3F)c2C)C(=O)N1C` it is 0.
For `Cc1ccc(OCC(=O)Nc2ccc(C)c(S(=O)(=O)N3CCCCC3)c2)c([N+](=O)[O-])n1`, the manual score was 0.
To `O=C(CC(=O)c1ccccc1O)c1ccc(F)cc1` belongs 1 (active).
The figure for `C/C(=N\NC(=O)COc1ccc(C)cc1C(C)C)c1ccc(-n2ccnc2)cc1` is 0; for `N=c1c(C(=O)NCc2ccco2)cc2c(=O)n3ccccc3nc2n1CCc1ccccc1` it is 0.
With `CCCCCC(=O)NC(=S)NNC(=O)c1ccc([N+](=O)[O-])cc1`, the manual score was 1 (active).
To `COc1cc(/C=C2/C(=O)N=C(N)N2C)cc(OC)c1OC` belongs 0.
The figure for `CCCCN(CCCC)C(=S)N/N=C/c1c(C)[nH]n(-c2ccccc2)c1=O` is 1 (active).
To `COc1ccc(S(=O)(=O)NCCCCCC(=O)NCCCN2CCOCC2)cc1` belongs 0; to `COc1cc(OC)c(-c2c3cc(O)c(=O)cc-3oc3cc(O)c(O)cc23)cc1OC`, 3.
For the compound `CCN1CCN(C(=O)c2ccc3c(=O)n(C4CCCC4)c(=S)[nH]c3c2)CC1`, the manual score was 0.
The figure for `CC(=O)Nc1ccc(SCC(=O)c2cc(C)n(-c3ccccc3F)c2C)cc1` is 0.5.
The figure for `O=C(CSc1ccc2ccccc2c1Br)Nc1cccc(S(=O)(=O)NC2=NCCCCC2)c1` is 1 (active); for `CC(/C=C\c1cccnc1)=C/C(=O)O` it is 0; for `CC(Oc1ccc(Cl)cc1)C(=O)N/N=C/c1ccsc1` (stereo not given) it is 0.
Turning to `CCOC(=O)N1CCN(c2c(F)cc3[nH]c(=S)[nH]c3c2Br)CC1`, the manual score is 0.
For the compound `COC(=O)COn1c(SC(C)C)nc2ccccc2c1=O`, the manual score was 0.
The figure for `CCn1c(SCC(=O)c2cc(C)n(CC3CCCO3)c2C)nc2ccccc21` (stereo not given) is 0; for `CS(=O)(=O)N(CCc1ccccc1)CC(=O)NCc1ccc2c(c1)OCO2` it is 0; for `CC1CCN(c2ccccc2NC(=S)NC(=O)c2cccs2)CC1` it is 1 (active).
